Measured values published in publication PMC7862700, “An all-to-all approach to the identification of sequence-specific readers for epigenetic DNA modifications on cytosine”.

Key:
Experiment in all cases: DAPPL (digital affinity profiling via proximity ligation, sequencing); 10 mM Tris-HCl pH 7.5, 50 mM NaCl, 1 mM DTT, 4% glycerol, room temperature, 30 min; GST-TFs on glutathione beads, 16-mer random dsDNA library, 0.1% formaldehyde crosslink after washing; high values mean tight binding
Conditions in all cases: protein: recombinant; tags: N-terminal GST; dsDNA, one strand shown
FLI1 = target: T1, FLI1 (Homo sapiens, UniProt Q01543 1-452)
T1 sequence: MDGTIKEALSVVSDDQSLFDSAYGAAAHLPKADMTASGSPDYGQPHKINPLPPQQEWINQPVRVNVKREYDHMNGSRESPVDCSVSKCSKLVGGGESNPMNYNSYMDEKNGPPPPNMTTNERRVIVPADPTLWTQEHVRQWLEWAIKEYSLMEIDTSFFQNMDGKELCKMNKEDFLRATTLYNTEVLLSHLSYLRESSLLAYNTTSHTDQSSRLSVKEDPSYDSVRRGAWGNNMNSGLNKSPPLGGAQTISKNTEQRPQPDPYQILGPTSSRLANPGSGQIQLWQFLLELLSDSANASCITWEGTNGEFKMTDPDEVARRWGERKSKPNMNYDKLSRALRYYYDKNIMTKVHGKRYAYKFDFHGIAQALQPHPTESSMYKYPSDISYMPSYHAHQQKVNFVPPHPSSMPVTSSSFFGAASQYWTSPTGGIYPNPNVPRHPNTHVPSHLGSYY
How it was run: (§1)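 Yeast served to express human transcription factors as GST fusions, which were then captured on glutathione beads and labelled with DNA barcodes. Pooled with a tag-only sample, they were incubated with 200 nmole of a 16-mer random double-stranded DNA library for 30 min at room temperature in Tris/NaCl/DTT/glycerol buffer, washed, crosslinked with 0.1% formaldehyde, ligated by proximity, amplified by PCR and sequenced. Dividing each hexamer's read frequency for a factor by its frequency for the tag-only sample gives the binding signal.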

ELK1 = target: T2, ELK1 (Homo sapiens, UniProt P19419 1-428)
T2 sequence: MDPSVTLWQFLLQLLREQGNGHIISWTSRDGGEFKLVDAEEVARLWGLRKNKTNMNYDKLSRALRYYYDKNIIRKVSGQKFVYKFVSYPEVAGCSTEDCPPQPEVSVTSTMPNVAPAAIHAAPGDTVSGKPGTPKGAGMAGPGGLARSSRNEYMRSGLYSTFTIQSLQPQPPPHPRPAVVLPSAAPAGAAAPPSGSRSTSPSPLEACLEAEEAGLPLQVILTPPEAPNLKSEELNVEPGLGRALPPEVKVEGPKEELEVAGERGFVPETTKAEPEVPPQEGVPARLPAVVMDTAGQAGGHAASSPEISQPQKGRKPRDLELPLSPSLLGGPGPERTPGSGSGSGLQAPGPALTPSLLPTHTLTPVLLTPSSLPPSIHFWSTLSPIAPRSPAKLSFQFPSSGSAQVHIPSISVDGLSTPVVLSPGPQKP
How it was run: as §1

GABPA = target: T3, GABPA (Homo sapiens, UniProt Q06546 1-454)
T3 sequence: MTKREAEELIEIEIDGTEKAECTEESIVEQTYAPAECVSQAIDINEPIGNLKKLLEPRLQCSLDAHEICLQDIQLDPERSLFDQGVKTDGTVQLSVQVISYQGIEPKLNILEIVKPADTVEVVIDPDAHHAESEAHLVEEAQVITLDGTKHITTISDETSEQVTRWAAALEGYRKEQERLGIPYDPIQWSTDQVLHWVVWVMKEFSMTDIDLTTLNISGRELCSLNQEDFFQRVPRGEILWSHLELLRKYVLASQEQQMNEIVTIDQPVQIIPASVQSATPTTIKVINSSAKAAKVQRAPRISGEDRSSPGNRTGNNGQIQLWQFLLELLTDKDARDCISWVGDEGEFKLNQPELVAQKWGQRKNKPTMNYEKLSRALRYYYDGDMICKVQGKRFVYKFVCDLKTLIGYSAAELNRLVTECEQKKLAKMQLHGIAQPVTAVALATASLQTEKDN
How it was run: as §1

ERG = target: T4, ERG (Homo sapiens, UniProt P11308 1-479)
T4 sequence: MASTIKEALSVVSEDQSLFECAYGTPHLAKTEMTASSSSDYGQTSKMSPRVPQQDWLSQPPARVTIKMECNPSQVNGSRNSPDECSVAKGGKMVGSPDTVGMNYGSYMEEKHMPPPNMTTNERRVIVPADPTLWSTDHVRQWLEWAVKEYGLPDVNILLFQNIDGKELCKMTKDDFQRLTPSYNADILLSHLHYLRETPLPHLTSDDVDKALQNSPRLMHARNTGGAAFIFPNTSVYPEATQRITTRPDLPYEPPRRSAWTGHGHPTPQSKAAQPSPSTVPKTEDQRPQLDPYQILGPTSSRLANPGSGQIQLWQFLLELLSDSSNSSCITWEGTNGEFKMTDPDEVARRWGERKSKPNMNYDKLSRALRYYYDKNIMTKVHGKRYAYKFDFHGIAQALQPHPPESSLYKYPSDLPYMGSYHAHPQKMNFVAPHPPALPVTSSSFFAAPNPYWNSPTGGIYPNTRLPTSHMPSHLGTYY
How it was run: as §1

SPIB = SPIB (Homo sapiens, UniProt Q01892 1-262)
Chain of SPIB (Q01892 whole entry): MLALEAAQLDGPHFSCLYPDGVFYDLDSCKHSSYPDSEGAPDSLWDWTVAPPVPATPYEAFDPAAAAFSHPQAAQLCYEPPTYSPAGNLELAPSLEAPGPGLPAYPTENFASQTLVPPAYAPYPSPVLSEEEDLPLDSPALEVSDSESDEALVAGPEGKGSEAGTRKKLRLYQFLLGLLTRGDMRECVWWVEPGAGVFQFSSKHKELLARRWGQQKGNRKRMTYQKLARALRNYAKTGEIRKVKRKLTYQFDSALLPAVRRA
How it was run: as §1

SPIC = target: T5, SPIC (Homo sapiens, UniProt Q8N5J4 1-248)
T5 sequence: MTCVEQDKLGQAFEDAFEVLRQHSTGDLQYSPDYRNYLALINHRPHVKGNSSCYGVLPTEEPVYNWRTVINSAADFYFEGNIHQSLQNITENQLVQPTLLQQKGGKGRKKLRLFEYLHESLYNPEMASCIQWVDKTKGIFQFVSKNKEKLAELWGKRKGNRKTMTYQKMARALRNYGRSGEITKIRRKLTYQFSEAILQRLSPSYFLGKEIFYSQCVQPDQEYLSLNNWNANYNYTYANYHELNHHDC
How it was run: as §1

ELF4 = ELF4 (Homo sapiens, UniProt Q99607 1-663)
Chain of ELF4 (Q99607 whole entry): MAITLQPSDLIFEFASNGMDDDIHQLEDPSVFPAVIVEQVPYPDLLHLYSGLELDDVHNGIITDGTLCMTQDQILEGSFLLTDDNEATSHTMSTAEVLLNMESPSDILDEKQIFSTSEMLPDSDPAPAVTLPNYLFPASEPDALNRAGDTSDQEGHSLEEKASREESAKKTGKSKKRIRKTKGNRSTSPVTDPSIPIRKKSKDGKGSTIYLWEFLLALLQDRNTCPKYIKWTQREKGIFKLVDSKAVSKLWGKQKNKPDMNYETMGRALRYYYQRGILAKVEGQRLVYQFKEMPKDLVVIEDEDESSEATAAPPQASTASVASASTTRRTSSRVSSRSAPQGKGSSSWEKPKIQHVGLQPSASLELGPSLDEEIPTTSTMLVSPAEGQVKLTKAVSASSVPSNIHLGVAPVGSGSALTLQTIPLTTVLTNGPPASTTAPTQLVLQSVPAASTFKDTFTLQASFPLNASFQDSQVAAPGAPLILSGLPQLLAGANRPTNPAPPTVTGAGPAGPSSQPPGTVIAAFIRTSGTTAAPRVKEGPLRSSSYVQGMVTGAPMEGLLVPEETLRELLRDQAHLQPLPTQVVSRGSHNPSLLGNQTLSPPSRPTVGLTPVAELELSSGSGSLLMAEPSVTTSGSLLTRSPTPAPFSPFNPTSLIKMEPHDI
How it was run: as §1

ELK4 = target: T6, ELK4 (Homo sapiens, UniProt P28324-2 1-405)
T6 sequence: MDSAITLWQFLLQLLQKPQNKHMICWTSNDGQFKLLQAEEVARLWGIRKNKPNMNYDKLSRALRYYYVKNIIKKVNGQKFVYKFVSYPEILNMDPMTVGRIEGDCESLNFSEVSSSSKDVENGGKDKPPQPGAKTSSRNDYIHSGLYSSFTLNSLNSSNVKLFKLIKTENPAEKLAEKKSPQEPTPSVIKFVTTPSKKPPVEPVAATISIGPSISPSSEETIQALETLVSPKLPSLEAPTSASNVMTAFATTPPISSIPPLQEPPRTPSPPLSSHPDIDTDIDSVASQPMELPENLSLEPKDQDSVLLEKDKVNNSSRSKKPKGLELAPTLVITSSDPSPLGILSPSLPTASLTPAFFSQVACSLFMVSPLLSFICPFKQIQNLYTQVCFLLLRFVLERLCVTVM
How it was run: as §1

ETV2 = target: T7, ETV2 (Homo sapiens, UniProt O00321 1-342)
T7 sequence: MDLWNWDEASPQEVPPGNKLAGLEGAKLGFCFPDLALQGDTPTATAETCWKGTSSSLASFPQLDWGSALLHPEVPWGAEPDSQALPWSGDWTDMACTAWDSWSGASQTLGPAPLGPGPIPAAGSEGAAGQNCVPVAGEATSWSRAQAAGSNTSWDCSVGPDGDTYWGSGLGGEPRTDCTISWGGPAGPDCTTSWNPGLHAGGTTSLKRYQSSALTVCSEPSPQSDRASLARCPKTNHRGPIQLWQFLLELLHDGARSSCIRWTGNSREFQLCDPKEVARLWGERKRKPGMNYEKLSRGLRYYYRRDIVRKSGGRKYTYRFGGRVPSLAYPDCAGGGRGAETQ
How it was run: as §1

ELF3 = target: T8, ELF3 (Homo sapiens, UniProt P78545 1-371)
T8 sequence: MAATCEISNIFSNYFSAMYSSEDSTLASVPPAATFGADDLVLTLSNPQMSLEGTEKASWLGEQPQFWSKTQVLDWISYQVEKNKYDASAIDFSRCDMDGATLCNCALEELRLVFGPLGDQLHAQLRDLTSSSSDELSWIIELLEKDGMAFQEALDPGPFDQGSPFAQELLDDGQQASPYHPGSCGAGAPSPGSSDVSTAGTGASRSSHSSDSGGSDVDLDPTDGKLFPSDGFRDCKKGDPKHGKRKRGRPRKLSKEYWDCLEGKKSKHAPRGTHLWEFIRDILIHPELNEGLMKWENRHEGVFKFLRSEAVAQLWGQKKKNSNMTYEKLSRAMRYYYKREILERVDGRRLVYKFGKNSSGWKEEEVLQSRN
How it was run: as §1

ETV1 = ETV1 (Homo sapiens, UniProt P50549 1-477)
Chain of ETV1 (P50549 whole entry): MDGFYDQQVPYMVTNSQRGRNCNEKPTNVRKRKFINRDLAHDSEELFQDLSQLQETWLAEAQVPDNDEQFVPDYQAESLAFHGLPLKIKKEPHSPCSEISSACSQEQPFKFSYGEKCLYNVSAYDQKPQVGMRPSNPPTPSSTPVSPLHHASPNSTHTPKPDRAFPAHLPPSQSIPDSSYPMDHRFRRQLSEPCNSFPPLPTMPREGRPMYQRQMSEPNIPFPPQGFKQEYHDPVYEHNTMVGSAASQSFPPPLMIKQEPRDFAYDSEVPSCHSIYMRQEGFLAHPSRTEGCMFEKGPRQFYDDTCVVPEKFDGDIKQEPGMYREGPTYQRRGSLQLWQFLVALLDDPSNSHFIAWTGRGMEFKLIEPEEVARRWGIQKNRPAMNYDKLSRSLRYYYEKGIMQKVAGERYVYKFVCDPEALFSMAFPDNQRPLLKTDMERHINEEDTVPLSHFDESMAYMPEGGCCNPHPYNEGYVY
How it was run: as §1

ERF = target: T9, ERF (Homo sapiens, UniProt P50548 1-548)
T9 sequence: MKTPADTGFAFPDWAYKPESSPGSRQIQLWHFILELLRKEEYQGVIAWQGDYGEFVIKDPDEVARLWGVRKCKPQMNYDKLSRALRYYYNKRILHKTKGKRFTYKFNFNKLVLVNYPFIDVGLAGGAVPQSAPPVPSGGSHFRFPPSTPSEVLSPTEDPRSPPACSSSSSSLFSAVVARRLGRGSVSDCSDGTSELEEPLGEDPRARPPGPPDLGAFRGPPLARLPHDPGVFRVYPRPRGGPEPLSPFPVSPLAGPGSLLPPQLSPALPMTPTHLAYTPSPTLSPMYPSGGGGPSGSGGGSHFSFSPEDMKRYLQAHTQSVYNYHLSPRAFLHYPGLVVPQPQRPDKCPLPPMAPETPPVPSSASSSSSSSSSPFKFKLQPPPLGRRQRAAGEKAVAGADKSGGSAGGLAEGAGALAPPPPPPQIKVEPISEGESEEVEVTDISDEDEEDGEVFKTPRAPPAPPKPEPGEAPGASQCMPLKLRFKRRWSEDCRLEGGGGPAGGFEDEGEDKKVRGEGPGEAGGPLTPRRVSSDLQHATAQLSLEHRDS
How it was run: as §1

ETV3L = target: T10, ETV3L (Homo sapiens, UniProt Q6ZN32 1-361)
T10 sequence: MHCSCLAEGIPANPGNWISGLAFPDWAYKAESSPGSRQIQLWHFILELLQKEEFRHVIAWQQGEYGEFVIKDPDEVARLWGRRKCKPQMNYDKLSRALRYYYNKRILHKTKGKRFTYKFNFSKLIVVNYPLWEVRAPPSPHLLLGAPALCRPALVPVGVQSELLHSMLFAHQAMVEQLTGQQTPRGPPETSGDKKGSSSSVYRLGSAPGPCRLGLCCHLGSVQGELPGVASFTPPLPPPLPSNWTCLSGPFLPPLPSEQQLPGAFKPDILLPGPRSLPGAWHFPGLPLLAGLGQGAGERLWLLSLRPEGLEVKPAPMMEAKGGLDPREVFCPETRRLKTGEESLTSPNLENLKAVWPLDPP
How it was run: as §1

ETS2 = target: T11, ETS2 (Homo sapiens, UniProt P15036 1-469)
T11 sequence: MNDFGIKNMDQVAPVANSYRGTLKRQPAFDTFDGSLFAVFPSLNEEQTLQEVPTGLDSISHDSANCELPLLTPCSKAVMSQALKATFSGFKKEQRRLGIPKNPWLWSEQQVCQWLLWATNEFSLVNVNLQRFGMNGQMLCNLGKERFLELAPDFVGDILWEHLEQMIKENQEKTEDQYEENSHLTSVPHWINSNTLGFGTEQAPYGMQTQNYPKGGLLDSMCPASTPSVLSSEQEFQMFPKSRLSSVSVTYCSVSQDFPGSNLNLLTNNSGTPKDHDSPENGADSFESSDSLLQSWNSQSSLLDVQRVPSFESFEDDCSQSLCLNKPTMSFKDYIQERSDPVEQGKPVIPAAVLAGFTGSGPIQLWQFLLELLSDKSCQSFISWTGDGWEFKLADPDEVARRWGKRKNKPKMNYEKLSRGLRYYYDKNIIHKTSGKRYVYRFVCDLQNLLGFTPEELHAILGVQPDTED
How it was run: as §1

ETV3 = target: T12, ETV3 (Homo sapiens, UniProt P41162-2 1-143)
T12 sequence: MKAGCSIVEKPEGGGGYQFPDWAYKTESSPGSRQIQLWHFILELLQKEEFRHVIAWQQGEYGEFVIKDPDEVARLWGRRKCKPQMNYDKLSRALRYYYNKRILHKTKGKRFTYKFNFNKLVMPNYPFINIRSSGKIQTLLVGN
How it was run: as §1

ETV6 = ETV6 (Homo sapiens, UniProt P41212 1-452)
Chain of ETV6 (P41212 whole entry): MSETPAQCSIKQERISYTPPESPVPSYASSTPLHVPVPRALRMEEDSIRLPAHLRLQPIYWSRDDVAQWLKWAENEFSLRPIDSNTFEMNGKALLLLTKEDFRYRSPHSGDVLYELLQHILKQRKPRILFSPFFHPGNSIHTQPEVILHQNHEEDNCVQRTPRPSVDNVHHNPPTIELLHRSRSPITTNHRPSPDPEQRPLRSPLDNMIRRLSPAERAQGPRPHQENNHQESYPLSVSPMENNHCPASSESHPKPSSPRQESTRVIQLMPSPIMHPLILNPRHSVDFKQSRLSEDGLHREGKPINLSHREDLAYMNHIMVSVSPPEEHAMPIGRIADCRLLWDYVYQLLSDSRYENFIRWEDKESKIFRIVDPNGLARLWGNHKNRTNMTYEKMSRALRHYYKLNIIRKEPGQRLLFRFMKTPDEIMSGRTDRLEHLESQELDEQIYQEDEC
How it was run: as §1

TGGATA
binding signal (FLI1): 1.08 fold enrichment (6-mer frequency, TF over GST control) | binding signal (ELK1): 1.05 fold enrichment (6-mer frequency, TF over GST control) | binding signal (GABPA): 1.1 fold enrichment (6-mer frequency, TF over GST control) | binding signal (ERG): 1.08 fold enrichment (6-mer frequency, TF over GST control) | binding signal (SPIB): 1.12 fold enrichment (6-mer frequency, TF over GST control) | binding signal (SPIC): 1.04 fold enrichment (6-mer frequency, TF over GST control) | binding signal (ELF4): 1.05 fold enrichment (6-mer frequency, TF over GST control) | binding signal (ELK4): 1.07 fold enrichment (6-mer frequency, TF over GST control) | binding signal (ETV2): 1.02 fold enrichment (6-mer frequency, TF over GST control) | binding signal (ELF3): 1.16 fold enrichment (6-mer frequency, TF over GST control) | binding signal (ETV1): 1.09 fold enrichment (6-mer frequency, TF over GST control) | binding signal (ERF): 1 fold enrichment (6-mer frequency, TF over GST control) | binding signal (ETV3L): 1.04 fold enrichment (6-mer frequency, TF over GST control) | binding signal (ETS2): 1.06 fold enrichment (6-mer frequency, TF over GST control) | binding signal (ETV3): 1.06 fold enrichment (6-mer frequency, TF over GST control) | binding signal (ETV6): 1 fold enrichment (6-mer frequency, TF over GST control)
